Assay outcomes from PubChem.
A549 viability: A549 cytotoxicity, counter-screen for Nrf2 inhibitors. actives 0.16% (n = 390,000). A549 ARE-Fluc cells, CellTiter-Fluor viability, 18-24 h. Potency, µM (titrated, usually from 46 µM), without a hit: at the top dose activity change, negative = cytotoxicity, most hits filed as inhibitors; also: % is scaled to controls: 0 for no effect and ±100 for the full control effect
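A549 ARE_Fluc cells in 5% FBS OPTI-MEM were exposed to compounds in concentration-response for 18-24 h at 37 deg C. Viability was read by CellTiter-Fluor fluorescence (Ex 405/Em 525) after 30 min, before the luciferase read.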
HepG2 viability: kills HepG2 cells in TGF-b inhibitor counter-screen | HepG2 CAGA-GFP viability, ATP luminescence, 18 h | Potency, µM (highest dose often 46.1 µM), without a hit: top-dose activity change, negative = cytotoxicity, hits mostly cytotoxic | actives 0.76% (n = 410,000)
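HepG2 CAGA-GFP cells (1000/well, DMEM with 1% FBS) received compound, then TGF-beta at 500 pg/mL final, and were incubated 18 hours at 37 degrees C. Viability was read by CellTiter-Glo luminescence. Media-only wells were set as complete cell-killing and DMSO as no toxicity.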
Nrf2 block: blocks Nrf2 signaling; A549 ARE-Fluc reporter, luciferase luminescence, 18-24 h; Potency, µM (series often up to 46 µM), without a hit: at the top dose activity change, negative = inhibition, most hits filed as inhibitors; actives 2.1% (n = 360,000); AID 504444; also: % is scaled to controls: 0 for no effect and ±100 for the full control effect; nearly all actives have a fitted effect of over 60% in size
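Two sequential reads on A549 ARE_Fluc cells exposed to compound for 18-24 h: a CellTiter-Fluor fluorescence read for viability, then a luciferase luminescence read for Nrf2/ARE activity.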
ATXN2 expr inh: inhibitors of ATXN2 expression | actives 0.72% (n = 360,000) | Potency, µM (titrated, usually from 57 µM), inactives show at the highest dose activity change, negative = inhibition, usual class: inhibitors | HEK-293 ATXN2-luciferase reporter, luminescence, 24 h; also: % is scaled to controls: 0 for no effect and ±100 for the full control effect; nearly all actives have a fitted effect of over 55% in size
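qHTS (up to 57 uM final) was run with 24 h compound exposure of reporter cells at 37 °C. Each well was multiplexed: SteadyGlo luminescence measured ATXN2-luciferase expression after a fluorogenic Gly-Phe-AFC viability readout (25 uM final).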
S2 tox: viability counter-screen for ATXN expression inhibitors; S2 cells (HEK-293 line with an ATXN2-luciferase reporter) viability, CellTiter-Fluor protease fluorescence, 24 h; Potency, µM (doses to about 56.7 µM), hits mostly cytotoxic; actives 0.49% (n = 400,000); also: nearly all actives have a fitted effect of over 40% in size
TGFb inhibitor: TGF-b pathway inhibition | HepG2 CAGA-GFP TGF-b/SMAD3 reporter, GFP fluorescence, 18 h; TGF-beta stimulated, 500 pg/mL final | Potency, µM (highest dose often 46.1 µM), without a hit: at the top dose activity, negative = inhibition, most hits filed as inhibitors | actives 1.2% (n = 410,000) | AID 588855; also: % is scaled to controls: 0 for no effect and ±100 for the full control effect; nearly all actives have a fitted effect of over 65% in size
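TGF-beta reporter screen: HEPG2 CAGA-GFP, 1% FBS, 500 pg/mL TGF-beta final, 18 h; per-cell GFP summed per well; curves fitted and categorized by class.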
Numbers without * were called inactive; [ ] = another dose, or the depositor's remark. A selection: hits, their analogues and other compounds. The true share with any hit is near 3.8%. Calls follow the shape of the dose curve; as a rule, active = well fitted curve in the direction sought with a large enough effect; inconclusive = small, poorly fitted or top-dose-only effect, or another doubt; inactive = no such curve, though single readings can be large; an effect the other way counts as inactive or inconclusive. Potency is read from the fitted curve at half-maximal effect.

How did CCS(=O)(=O)c1ncc(Cl)c(C(=O)N(Cc2ccccc2)c2ccc(OC)cc2)n1 do in these assays?
A549 viability: inconclusive; HepG2 viability: 3.2µM*; Nrf2 block: 23µM*; TGFb inhibitor: 3.2µM*

What do the screens show for `COc1cccc(CN(C(=O)c2cccc(C)c2)C2CCS(=O)(=O)C2)c1` (centres undefined)?
A549 viability: -2%; HepG2 viability: -1%; Nrf2 block: 3%; TGFb inhibitor: -23%

What do the screens show for `CCCCC(CC)CN=C(N)NC(N)=NCCCCCCN=C(N)NC(N)=NCC(CC)CCCC` (centres undefined)?
A549 viability: inconclusive; HepG2 viability: 11µM*; Nrf2 block: inconclusive; ATXN2 expr inh: 10µM*; S2 tox: 13µM*; TGFb inhibitor: inconclusive

Results for CCc1cccc(CC)c1NC(=O)/C(C#N)=C/c1ccccc1C(F)(F)F ?
A549 viability: inconclusive; HepG2 viability: -95%; Nrf2 block: inconclusive; ATXN2 expr inh: inconclusive; TGFb inhibitor: 13µM*

Results for Cc1ccc(S(=O)(=O)Nc2ccc3nc(N)sc3c2)cc1 ?
A549 viability: -18%; HepG2 viability: -10%; Nrf2 block: 7.3µM*; ATXN2 expr inh: 0%; S2 tox: inactive; TGFb inhibitor: -20%

Results for Cc1ccc([C@H]2C[C@H](O)[C@@H](n3cc(-c4ccc(F)cc4)nn3)CN2Cc2cccs2)cc1 ?
HepG2 viability: -25%; ATXN2 expr inh: inconclusive; S2 tox: inconclusive; TGFb inhibitor: 3%

What do the screens show for `CC(=O)N1CCc2c(sc(NC(=O)C3COc4ccccc4O3)c2C(N)=O)C1` (centres undefined)?
A549 viability: 0%; HepG2 viability: -21%; Nrf2 block: -13%; ATXN2 expr inh: 23%; S2 tox: inactive; TGFb inhibitor: 0%

How did Cc1cc(C)cc(NC(=O)c2ccc([N+](=O)[O-])o2)c1 do in these assays?
A549 viability: -10%; HepG2 viability: 13µM*; Nrf2 block: inconclusive; ATXN2 expr inh: inconclusive; S2 tox: inconclusive; TGFb inhibitor: 11µM*

How did Cc1cc(C)nc(SCc2ccc(C(=O)N/N=C/c3ccncc3)cc2)n1 do in these assays?
A549 viability: 1%; HepG2 viability: 12%; Nrf2 block: -22%; ATXN2 expr inh: 3%; S2 tox: inactive; TGFb inhibitor: 43%

What do the screens show for `O=C(NCCN1CCCC1)c1ccccc1Cl`?
A549 viability: 0%; HepG2 viability: 6%; Nrf2 block: 12%; ATXN2 expr inh: -10%; S2 tox: inactive; TGFb inhibitor: -5%

Results for COc1ccc(CCNc2nc(-c3cccnc3)cs2)cc1OC ?
A549 viability: -6%; HepG2 viability: -9%; Nrf2 block: 23µM*; ATXN2 expr inh: -23%; S2 tox: inactive; TGFb inhibitor: -13%

Results for COc1ccccc1C1CCN(C(=O)c2ccc(C(C)(C)C)cc2)CC1 ?
A549 viability: -7%; HepG2 viability: -58%; Nrf2 block: inconclusive; ATXN2 expr inh: 17%; S2 tox: inactive; TGFb inhibitor: 13µM*

How did CCCCN(CCCC)C(=S)N/N=C/c1c(C)[nH]n(-c2ccccc2)c1=O do in these assays?
A549 viability: inconclusive; HepG2 viability: -21%; Nrf2 block: inconclusive; ATXN2 expr inh: inconclusive; S2 tox: inactive; TGFb inhibitor: inconclusive

What do the screens show for `Fc1ccc(-c2cc(C(F)(F)C(F)F)[nH]n2)cc1`?
A549 viability: 1%; HepG2 viability: -71%; Nrf2 block: -3%; ATXN2 expr inh: 2%; TGFb inhibitor: inconclusive

Results for CN(CC(=O)Nc1cccc(S(=O)(=O)N2CCOCC2)c1)CC(=O)Nc1ccc(Cl)c(C(F)(F)F)c1 ?
A549 viability: inconclusive; HepG2 viability: -2%; Nrf2 block: 21µM*; ATXN2 expr inh: inconclusive; S2 tox: inconclusive; TGFb inhibitor: inconclusive

Results for O=C(N/N=C/c1ccc([N+](=O)[O-])o1)c1ccncc1 ?
A549 viability: inconclusive; HepG2 viability: inactive; Nrf2 block: inconclusive; ATXN2 expr inh: inconclusive; S2 tox: inactive; TGFb inhibitor: inconclusive

What do the screens show for `CCOC(=O)c1c(C)sc2c1N(C(=O)CN(CC)CC)c1cc(Cl)ccc1S2`?
A549 viability: inconclusive; HepG2 viability: -14%; ATXN2 expr inh: 32µM*; S2 tox: inconclusive; TGFb inhibitor: inconclusive

What do the screens show for `CC(=O)Nc1ccc(SCC(=O)Nc2ccc3c(c2)OCCO3)cc1`?
A549 viability: -4%; HepG2 viability: 3.5µM*; Nrf2 block: inconclusive; ATXN2 expr inh: 2%; S2 tox: inactive; TGFb inhibitor: 4%

How did COc1ccccc1-c1cc(NC(C)=O)c2ncc(-c3cccc(C(F)(F)F)c3)n2c1 do in these assays?
HepG2 viability: 16µM*; ATXN2 expr inh: -33%; S2 tox: inconclusive; TGFb inhibitor: inconclusive

What do the screens show for `CCCCC(=O)NC(c1ccccc1OC)c1ccc2cccnc2c1O` (centres undefined)?
A549 viability: -25%; HepG2 viability: -8%; Nrf2 block: 21µM*; ATXN2 expr inh: 4µM*; S2 tox: inactive; TGFb inhibitor: inconclusive

Results for COc1ccc(N=C(C)C2=C(O)c3ccccc3C2=O)cc1 ?
A549 viability: -18%; HepG2 viability: -11%; Nrf2 block: inconclusive; ATXN2 expr inh: -35%; S2 tox: inconclusive; TGFb inhibitor: -19%

What do the screens show for `CCOC(=O)Cc1csc(NS(=O)(=O)c2ccc(OC)cc2)n1`?
A549 viability: -2%; HepG2 viability: 3%; Nrf2 block: -21%; ATXN2 expr inh: -13%; S2 tox: inconclusive; TGFb inhibitor: 20%

Results for Cc1ccccc1OCC(=O)N1N=C(C(F)(F)F)CC1(O)C(C)(C)C (centres undefined) ?
A549 viability: -4%; HepG2 viability: 11µM*; Nrf2 block: -5%; ATXN2 expr inh: -26%; S2 tox: inactive; TGFb inhibitor: inconclusive

How did CCC(=O)N1CCN(c2nc3ccc(Br)cc3s2)CC1 do in these assays?
A549 viability: -6%; HepG2 viability: -23%; Nrf2 block: 1%; S2 tox: inactive; TGFb inhibitor: inconclusive
